The values below come from PMC8384837, “Expanding the binding specificity for RNA recognition by a PUF domain”.

Substitutions are numbered along the chain they refer to.

Common to all, as to assay: yeast three-hybrid, YBZ-1, SC-Leu-His + 0.5 mM 3-AT, 4 days
What all share (details): tags: N-Gal4 AD-HA kept; label: inside an RPR1-promoter hybrid RNA with tandem MS2 sites; ssRNA

One experiment deals with PUM1 PUF domain R5-SGS (Homo sapiens, UniProt Q14671 828-1176, C1007S;R1008G;Q1011S). The essentials: (§1)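 Each repeat of the Pumilio-1 PUF domain was randomized at its three base-contacting residues, and these libraries were co-expressed from a centromeric plasmid with matching RNA elements in strain YBZ-1. After four days on SC-Leu (input) or SC-Leu-His + 0.5 mM 3-AT (selection), the repeat regions were PCR-amplified and Illumina-sequenced. The interaction score compares variant frequency between input and selection as a log change, computed in log2 with a pseudocount of 1 for absent variants.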

The next experiment addresses PUM1 PUF domain R5-RRC (Homo sapiens, UniProt Q14671 828-1176, C1007R;Q1011C). The essentials: as §1
The target of the next experiment is PUM1 PUF domain R1-MYR (Homo sapiens, UniProt Q14671 828-1176, S863M;R864Y;Q867R). In outline: as §1
For the next experiment, the target named is PUM1 PUF domain R3-RAH (Homo sapiens, UniProt Q14671 828-1176, C935R;R936A;Q939H). In outline: as §1
For another experiment, the target named is T1, PUM1 PUF domain R6-AYM (Homo sapiens, UniProt Q14671 828-1176, N1043A;Q1047M).
T1 sequence: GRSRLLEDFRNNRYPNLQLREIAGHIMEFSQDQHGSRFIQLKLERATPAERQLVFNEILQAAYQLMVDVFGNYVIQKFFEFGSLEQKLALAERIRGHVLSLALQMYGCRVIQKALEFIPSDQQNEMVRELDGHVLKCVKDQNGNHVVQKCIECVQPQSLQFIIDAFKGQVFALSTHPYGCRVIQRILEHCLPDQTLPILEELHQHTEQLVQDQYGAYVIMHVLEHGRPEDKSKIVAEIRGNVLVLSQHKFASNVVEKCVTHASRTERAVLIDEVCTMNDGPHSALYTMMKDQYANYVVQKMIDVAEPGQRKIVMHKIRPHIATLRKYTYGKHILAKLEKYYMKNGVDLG
The essentials: as §1

The next experiment deals with PUM1 PUF domain R8-KWH (Homo sapiens, UniProt Q14671 828-1176, N1122K;Y1123W;Q1126H). In outline:
as §1

The next experiment deals with PUM1 PUF domain R3-APM (Homo sapiens, UniProt Q14671 828-1176, C935A;R936P;Q939M). The essentials:
as §1

A further experiment addresses PUM1 PUF domain R4-CPN (Homo sapiens, UniProt Q14671 828-1176, N971C;H972P;Q975N). The essentials:
as §1

Another experiment deals with PUM1 PUF domain R5-MGR (Homo sapiens, UniProt Q14671 828-1176, C1007M;R1008G;Q1011R). In outline: as §1
The target of another experiment is T2, PUM1 PUF domain R6-GFE (Homo sapiens, UniProt Q14671 828-1176, N1043G;Y1044F;Q1047E).
T2 sequence: T1 sequence with A216G, Y217F, M220E
The essentials:
as §1

As to “GGCUAGAACUAGUGGAUCCCCCGGCGCCCGGCGGCUCGAGCCCGGGUAAGUGUGAAUAGUCUGCAUGCCGCCGGGCGCCAUGCCUGCAGGUCGACUCUAGAAAACAUG”, the binding signal in the experiment with PUM1 PUF domain R5-SGS was 2.71 log2 enrichment (interaction score); with PUM1 PUF domain R5-RRC it was 1.37 log2 enrichment (interaction score).
As to “GGCUAGAACUAGUGGAUCCCCCGGCGCCCGGCGGCUCGAGCCCGGGUAAGUGUAAAUCGUCUGCAUGCCGCCGGGCGCCAUGCCUGCAGGUCGACUCUAGAAAACAUG”, in the experiment with PUM1 PUF domain R1-MYR, the binding signal was 3.82 log2 enrichment (interaction score).
Regarding “GGCUAGAACUAGUGGAUCCCCCGGCGCCCGGCGGCUCGAGCCCGGGUAAGUGUAAUUAGUCUGCAUGCCGCCGGGCGCCAUGCCUGCAGGUCGACUCUAGAAAACAUG”, the binding signal in the experiment with PUM1 PUF domain R3-RAH was 3.61 log2 enrichment (interaction score).
For “GGCUAGAACUAGUGGAUCCCCCGGCGCCCGGCGGCUCGAGCCCGGGUAAGUGUAAAUAGUCUGCAUGCCGCCGGGCGCCAUGCCUGCAGGUCGACUCUAGAAAACAUG”, the binding signal is 4.27 log2 enrichment (interaction score) with PUM1 PUF domain R6-AYM; 4.79 log2 enrichment (interaction score) with PUM1 PUF domain R8-KWH; 2.44 log2 enrichment (interaction score) in the experiment with PUM1 PUF domain R3-APM; 3.19 log2 enrichment (interaction score) with PUM1 PUF domain R4-CPN; 2.21 log2 enrichment (interaction score) with PUM1 PUF domain R5-RRC; 1.08 log2 enrichment (interaction score) in the experiment with PUM1 PUF domain R5-MGR.
For the sequence “GGCUAGAACUAGUGGAUCCCCCGGCGCCCGGCGGCUCGAGCCCGGGUAAGUGUCAAUAGUCUGCAUGCCGCCGGGCGCCAUGCCUGCAGGUCGACUCUAGAAAACAUG”, the binding signal with PUM1 PUF domain R5-RRC is 3.9 log2 enrichment (interaction score); with PUM1 PUF domain R5-MGR it was 3.14 log2 enrichment (interaction score).
“GGCUAGAACUAGUGGAUCCCCCGGCGCCCGGCGGCUCGAGCCCGGGUAAGUGUAAAUUGUCUGCAUGCCGCCGGGCGCCAUGCCUGCAGGUCGACUCUAGAAAACAUG”: in the experiment with PUM1 PUF domain R1-MYR, the binding signal is 3.58 log2 enrichment (interaction score).
Consider “GGCUAGAACUAGUGGAUCCCCCGGCGCCCGGCGGCUCGAGCCCGGGUAAGUGGAAAUAGUCUGCAUGCCGCCGGGCGCCAUGCCUGCAGGUCGACUCUAGAAAACAUG”, for which the binding signal in the experiment with PUM1 PUF domain R6-GFE is 5.67 log2 enrichment (interaction score).
On to “GGCUAGAACUAGUGGAUCCCCCGGCGCCCGGCGGCUCGAGCCCGGGUAAGUGUUAAUAGUCUGCAUGCCGCCGGGCGCCAUGCCUGCAGGUCGACUCUAGAAAACAUG”, for which the binding signal with PUM1 PUF domain R5-RRC was 4.61 log2 enrichment (interaction score).
